Measurements as given in PubChem BioAssay AID1159580 (chemical genetic matrix, 2015).
Out of some 5,500 compounds screened, about 2,000 (36%) were called active. Not shown: some 18% with an inconclusive outcome. Rule as the data show it: active = normalized growth mostly below about 0.91 (no sharp cut-off); inconclusive = no clear call, values can overlap the other calls; inactive = mostly above about 0.92. The list shows a part of the results.

Experiment: chemical genetic growth profiling, strain panel (AID 1159580);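 also: tested at 20 µM; growth read once vehicle control cultures reached saturation at 30 °C; 1 = growth at the plate median or of vehicle wells; lower values mean less growth of the strain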
Settings: growth OD

Measured: normalized growth

O=C(O)[C@H](O)[C@@](O)(Cc1ccc(O)cc1)C(=O)O
inactive: S. cerevisiae deletion strains, locus YJR066W, strain TOR1, stronger effect = lower value 0.995 | S. cerevisiae deletion strains, locus YJR075W, strain HOC1, stronger effect = lower value 1.03 | S. cerevisiae deletion strains, locus YKL009W, strain mrt4, stronger effect = lower value 1.07 | S. cerevisiae deletion strains, locus YKL068W, stronger effect = lower value 1 | S. cerevisiae deletion strains, locus YKL085W, strain MDH1 (second series), stronger effect = lower value 1.02 | S. cerevisiae deletion strains, locus YKL085W, strain MDH1, stronger effect = lower value 1.02 | S. cerevisiae deletion strains, locus YKL160W, strain elf1, stronger effect = lower value 1.01 | S. cerevisiae deletion strains, locus YKL190W, strain CNB1, stronger effect = lower value 1.02 | S. cerevisiae deletion strains, locus YKR001C, strain vps1, stronger effect = lower value 1.02 | S. cerevisiae deletion strains, locus YKR026C, strain gcn3, stronger effect = lower value 1 | S. cerevisiae deletion strains, locus YKR091W, strain srl3, stronger effect = lower value 1 | S. cerevisiae deletion strains, locus YLL001W, strain dnm1, stronger effect = lower value 1.03 | S. cerevisiae deletion strains, locus YLL026W, stronger effect = lower value 1 | S. cerevisiae deletion strains, locus YLL041C, strain sdh2, stronger effect = lower value 1 | S. cerevisiae deletion strains, locus YLR027C, strain aat2, stronger effect = lower value 1.01 | S. cerevisiae deletion strains, locus YLR039C, strain RIC1, stronger effect = lower value 1.13 | S. cerevisiae deletion strains, locus YLR058C, strain SHM2, stronger effect = lower value 1.04 | S. cerevisiae deletion strains, locus YLR102C, strain apc9, stronger effect = lower value 0.994 | S. cerevisiae deletion strains, locus YLR113W, strain HOG1, stronger effect = lower value 1 | S. cerevisiae deletion strains, locus YLR221C, strain rsa3, stronger effect = lower value 1.03 | S. cerevisiae deletion strains, locus YLR258W, strain gsy2, stronger effect = lower value 1.01 | S. cerevisiae deletion strains, locus YLR262C, strain YPT6 (second series), stronger effect = lower value 1.03 | S. cerevisiae deletion strains, locus YLR268W, strain sec22, stronger effect = lower value 1.04 | S. cerevisiae deletion strains, locus YLR320W, strain mms22, stronger effect = lower value 1.03 | S. cerevisiae deletion strains, locus YLR330W, strain CHS5, stronger effect = lower value 1.02 | S. cerevisiae deletion strains, locus YLR342W, strain FKS1 (second series), stronger effect = lower value 1.09 | S. cerevisiae deletion strains, locus YLR342W, strain FKS1, stronger effect = lower value 1.01 | S. cerevisiae deletion strains, locus YLR357W, strain rsc2, stronger effect = lower value 1.01 | S. cerevisiae deletion strains, locus YLR370C, strain arc18, stronger effect = lower value 1.01 | S. cerevisiae deletion strains, locus YLR371W, strain rom2, stronger effect = lower value 1 | S. cerevisiae deletion strains, locus YLR384C, strain iki3, stronger effect = lower value 1.01 | S. cerevisiae deletion strains, locus YLR418C, strain cdc73, stronger effect = lower value 1.01 | S. cerevisiae deletion strains, locus YML016C, strain PPZ1, stronger effect = lower value 1.01 | S. cerevisiae deletion strains, locus YML032C, strain rad52, stronger effect = lower value 1.01 | S. cerevisiae deletion strains, locus YML120C, strain ndi1, stronger effect = lower value 1 | S. cerevisiae deletion strains, locus YML124C, strain tub3, stronger effect = lower value 1.01 | S. cerevisiae deletion strains, locus YMR058W, strain fet3, stronger effect = lower value 1.02 | S. cerevisiae deletion strains, locus YMR078C, strain ctf18, stronger effect = lower value 0.982 | S. cerevisiae deletion strains, locus YMR125W, strain sto1, stronger effect = lower value 1.01 | S. cerevisiae deletion strains, locus YMR129W, stronger effect = lower value 1.01 | S. cerevisiae deletion strains, locus YMR205C, strain PFK2, stronger effect = lower value 1.02 | S. cerevisiae deletion strains, locus YMR223W, strain ubp8, stronger effect = lower value 1.01 | S. cerevisiae deletion strains, locus YMR231W, strain pep5, stronger effect = lower value 0.998 | S. cerevisiae deletion strains, locus YMR263W, strain SAP30, stronger effect = lower value 1.02 | S. cerevisiae deletion strains, locus YMR307W, strain GAS1, stronger effect = lower value 1.04 | S. cerevisiae deletion strains, locus YNL067W, strain RPL9B, stronger effect = lower value 1.02 | S. cerevisiae deletion strains, locus YNL071W, strain lat1, stronger effect = lower value 1.01 | S. cerevisiae deletion strains, locus YNL153C, strain GIM3, stronger effect = lower value 1.02 | S. cerevisiae deletion strains, locus YNL183C, strain NPR1, stronger effect = lower value 1.01 | S. cerevisiae deletion strains, locus YNL209W, strain ssb2, stronger effect = lower value 1 | S. cerevisiae deletion strains, locus YNL233W, strain BNI4, stronger effect = lower value 1.04 | S. cerevisiae deletion strains, locus YNL248C, strain rpa49, stronger effect = lower value 1 | S. cerevisiae deletion strains, locus YNL250W, strain rad50, stronger effect = lower value 1.01 | S. cerevisiae deletion strains, locus YNL271C, strain bni1, stronger effect = lower value 1.01 | S. cerevisiae deletion strains, locus YNL298W, strain CLA4, stronger effect = lower value 0.987 | S. cerevisiae deletion strains, locus YNL307C, strain MCK1, stronger effect = lower value 0.987 | S. cerevisiae deletion strains, locus YNL322C, strain KRE1 (second series), stronger effect = lower value 1.01 | S. cerevisiae deletion strains, locus YNR049C, strain mso1, stronger effect = lower value 1 | S. cerevisiae deletion strains, locus YNR052C, strain pop2, stronger effect = lower value 0.995 | S. cerevisiae deletion strains, locus YOL006C, strain TOP1, stronger effect = lower value 1.25 | S. cerevisiae deletion strains, locus YOL012C, strain htz1 0.973 | S. cerevisiae deletion strains, locus YOL147C, strain pex11, stronger effect = lower value 1 | S. cerevisiae deletion strains, locus YOR001W, strain rrp6, stronger effect = lower value 0.986 | S. cerevisiae deletion strains, locus YOR061W, strain CKA2, stronger effect = lower value 1.04 | S. cerevisiae deletion strains, locus YOR069W, strain VPS5, stronger effect = lower value 1.01 | S. cerevisiae deletion strains, locus YOR070C, strain gyp1, stronger effect = lower value 1.02 | S. cerevisiae deletion strains, locus YOR080W, strain dia2, stronger effect = lower value 1.01 | S. cerevisiae deletion strains, locus YOR083W, strain WHI5, stronger effect = lower value 1.03 | S. cerevisiae deletion strains, locus YOR106W, strain vam3, stronger effect = lower value 1.01 | S. cerevisiae deletion strains, locus YOR136W, strain idh2, stronger effect = lower value 1.01 | S. cerevisiae deletion strains, locus YOR144C, strain elg1, stronger effect = lower value 1 | S. cerevisiae deletion strains, locus YOR184W, strain ser1, stronger effect = lower value 1.04 | S. cerevisiae deletion strains, locus YOR231W, strain MKK1, stronger effect = lower value 1.02 | S. cerevisiae deletion strains, locus YOR265W, strain rbl2, stronger effect = lower value 1 | S. cerevisiae deletion strains, locus YOR270C, strain vph1, stronger effect = lower value 1.05 | S. cerevisiae deletion strains, locus YOR290C, strain snf2, stronger effect = lower value 1.01 | S. cerevisiae deletion strains, locus YOR316C, strain cot1, stronger effect = lower value 1 | S. cerevisiae deletion strains, locus YPL051W, strain arl3, stronger effect = lower value 1.05 | S. cerevisiae deletion strains, locus YPL078C, strain atp4, stronger effect = lower value 1.01 | S. cerevisiae deletion strains, locus YPL106C, strain sse1, stronger effect = lower value 1.01 | S. cerevisiae deletion strains, locus YPL240C, strain hsp82, stronger effect = lower value 1.01 | S. cerevisiae deletion strains, locus YPL241C, strain CIN2, stronger effect = lower value 1.01 | S. cerevisiae deletion strains, locus YPL256C, strain CLN2, stronger effect = lower value 0.993 | S. cerevisiae deletion strains, locus YPR119W, strain clb2, stronger effect = lower value 1 | S. cerevisiae deletion strains, locus YPR141C, strain kar3, stronger effect = lower value 1 | S. cerevisiae deletion strains, locus YPR163C, strain tif3, stronger effect = lower value 0.992 | S. cerevisiae deletion strains, locus YPR167C, strain met16, stronger effect = lower value 1.01 | S. cerevisiae deletion strains, strain wtn01, stronger effect = lower value 1.02 | S. cerevisiae strains, strain wild type, stronger effect = lower value 1.03
